Bioassay records deposited in PubChem BioAssay by Broad Institute.
This is one part of a sample in which hits are shown more often than they occur.
STK33 inh – human STK33 kinase inhibition | Q9BYT3 | ADP-Glo luminescence, MBP substrate | inhibition, % at 12.5 µM | hit rate 0.44% among 27,000; in the data active = inhibition above about 20%
Target sequence (Q9BYT3 whole entry, looked up): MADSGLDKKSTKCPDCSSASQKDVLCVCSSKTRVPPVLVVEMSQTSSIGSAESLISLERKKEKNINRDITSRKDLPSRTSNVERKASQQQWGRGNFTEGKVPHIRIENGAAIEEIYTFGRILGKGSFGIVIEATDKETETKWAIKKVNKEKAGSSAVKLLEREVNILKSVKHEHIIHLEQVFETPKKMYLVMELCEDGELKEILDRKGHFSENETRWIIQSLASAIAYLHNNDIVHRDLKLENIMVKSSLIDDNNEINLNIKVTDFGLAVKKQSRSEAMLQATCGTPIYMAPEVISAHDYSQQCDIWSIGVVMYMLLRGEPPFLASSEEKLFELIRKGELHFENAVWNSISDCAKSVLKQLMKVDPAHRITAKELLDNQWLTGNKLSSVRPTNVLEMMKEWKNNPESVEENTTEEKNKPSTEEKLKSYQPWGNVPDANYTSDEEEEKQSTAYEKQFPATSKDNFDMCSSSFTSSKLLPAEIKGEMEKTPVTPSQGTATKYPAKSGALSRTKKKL
NOMO-1 viab – STK33 inhibitor candidate reducing NOMO-1 cell viability. NOMO-1 AML viability, CellTiter-Glo luminescence, 72 h. inhibition, % (concentration not given with the values). hit rate 7.5% among 37,000. AID 2330; in the data active = inhibition above about 80%
ID4 binder – binds human ID4 protein on microarray | calls only | small molecule microarray, Flag-ID4 binding, fluorescence F/B | P47928 | hit rate 1.2% among 31,000; call rule not given here;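 note: a binder raises fluorescence above local background on the spot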
p53 PUMA act – re-activators of the mutant p53 pathway | hit rate 1.5% among 28,000 | activation, % at 9.98 µM | SW480 PUMA-promoter luciferase, p53 mutant reactivation | AID 624151; in the data active = activation above about 52%
Active calls of the source: *; i = inactive; ? = inconclusive; / = no result given; + = active, no number.

SMILES	STK33 inh	NOMO-1 viab	ID4 binder	p53 PUMA act
C[C@@H]1CN([C@@H](C)CO)C(=O)c2cccc(NC(=O)C3CCCCC3)c2O[C@@H]1CN(C)Cc1ccc(Cl)c(Cl)c1	/	96.1*	/	/
C[C@@H]1CN([C@H](C)CO)C(=O)c2cccc(NC(=O)CCCCCC(=O)Nc3ccccc3N)c2O[C@@H]1CN(C)S(=O)(=O)c1ccccc1	/	47.0	/	/
C[C@H](CO)N1C[C@H](C)[C@H](CN(C)S(=O)(=O)c2ccc(F)cc2)Oc2ccc(NC(=O)Nc3ccc4c(c3)OCO4)cc2CC1=O	3.7	126.3*	/	/
C[C@@H]1CN([C@H](C)CO)S(=O)(=O)c2ccc(-c3ccc(C(=O)N(C)C)cc3)cc2O[C@@H]1CN(C)Cc1ccc2c(c1)OCO2	/	/	+	-15.0
CC(C)(C)c1ccc(OCC(=O)Nc2cccnc2)c(Br)c1	-2.2	28.1	i	69.5*
O=C(NCCCN1CCOCC1)Nc1ccc(Cl)cc1	-0.1	12.4	i	-2.7
C[C@@H]1CN([C@@H](C)CO)C(=O)c2cccc(NC(=O)CCCCCC(=O)Nc3ccccc3N)c2O[C@H]1CN(C)Cc1ccc2c(c1)OCO2	/	117.3*	/	/
COC(=O)CNC(=O)c1cn(-c2ccccc2)nc1-c1cccs1	-1.0	105.0*	i	24.0
O=C(COc1ccc(Br)cc1)Nc1cccc(-c2nc3ccccc3o2)c1	0.0	18.4	i	73.6*
Cc1cc(=O)[nH]c(Nc2nc(C)c3cccc(C)c3n2)n1	-0.9	130.2*	i	-68.4
C[C@@H]1CN([C@@H](C)CO)S(=O)(=O)c2ccc(/C=C/c3ccccc3)cc2O[C@H]1CN(C)Cc1ccc(C(=O)O)cc1	/	/	+	-4.8
C=CCOC(=O)[C@H]1[C@@H]2C(=O)O[C@@H](c3ccccc3)[C@@H](c3ccccc3)N2[C@@H](c2ccc(OCCOC(=O)[C@@H]3C[C@@H]4C(=O)N5CCC[C@H]5C(=O)N4[C@@H]3c3ccc(O)cc3)cc2)[C@]12C(=O)Nc1ccc(I)cc12	16.4	/	+	/
COC(=O)CN(c1ccc(C)c(Cl)c1)S(=O)(=O)c1ccccc1	1.1	30.2	i	-1.4
CC(C)(C)C1CCc2c(sc3nc(-c4cccs4)oc(=O)c23)C1 (stereo unspecified)	/	107.7*	/	/
C[C@H](CO)N1C[C@H](C)[C@H](CN(C)S(=O)(=O)c2ccc(Cl)cc2)Oc2c(NC(=O)c3nc4ccccc4s3)cccc2C1=O	/	92.7*	/	/
C[C@H]1CN([C@@H](C)CO)C(=O)c2cc(NC(=O)Nc3ccccc3)ccc2O[C@@H]1CN(C)Cc1ccc(Cl)c(Cl)c1	-0.3	17.8	/	/
C[C@H]1CN([C@@H](C)CO)S(=O)(=O)c2ccc(-c3ccc(C#N)cc3)cc2O[C@@H]1CN(C)C	/	/	i	-13.9
C[C@@H]1CN([C@H](C)CO)C(=O)CCCn2cc(nn2)CO[C@H]1CN(C)C(=O)c1ccc(N2CCN(C)CC2)cc1	0.1	/	i	12.4
Cc1ccc(S(=O)(=O)N(C)C[C@H]2Oc3ccc(NC(=O)Nc4ccc(C(F)(F)F)cc4)cc3CC(=O)N([C@@H](C)CO)C[C@@H]2C)cc1	3.9	25.7	/	/
CN(C)c1ccc2c(c1)[C@@H]1C[C@H](CC(=O)NCc3ccc(Oc4ccccc4)cc3)O[C@H](CO)[C@@H]1O2	/	/	i	/
CC(=O)c1ccc(NC(=O)CSc2nc(-c3ccccc3)c(C#N)c(=O)[nH]2)cc1	-1.3	-34.1	i	59.0*
C[C@@H]1CN([C@H](C)CO)C(=O)c2cc(C#CCc3ccccc3)cnc2O[C@@H]1CN(C)Cc1cccnc1	/	/	i	-0.9
CCOC(=O)CSc1n[nH]c(-c2ccc(Cl)cc2)n1	-3.9	118.6*	i	20.3
NC(=O)CSc1oc(-c2ccc(F)cc2)nc1S(=O)(=O)c1ccc(Cl)cc1	3.0	22.9	i	-16.5
C[C@H](CO)N1C[C@H](C)[C@H](CN(C)S(=O)(=O)c2cccs2)Oc2ccc(NC(=O)c3ccncc3)cc2CC1=O	2.0	-5.2	i	-5.4
SMILES	STK33 inh	NOMO-1 viab	ID4 binder	p53 PUMA act
C[C@@H]1CN([C@@H](C)CO)C(=O)Cc2cc(NC(=O)Nc3ccc(C(F)(F)F)cc3)ccc2O[C@@H]1CN(C)S(C)(=O)=O	1.6	114.4*	/	/
Cc1noc(C)c1NC(=O)Nc1ccc2c(c1)C(=O)N([C@@H](C)CO)C[C@H](C)[C@@H](CN(C)C(=O)Nc1ccc3c(c1)OCO3)O2	/	-17.3	/	/
C[C@H](CO)N1C[C@H](C)[C@H](CN(C)Cc2ccc(Oc3ccccc3)cc2)Oc2ccc(NC(=O)Cc3cn(C)c4ccccc34)cc2CC1=O	5.2	69.3	/	/
C[C@@H]1CCCCO[C@@H](CN(C)S(=O)(=O)c2cccs2)[C@@H](C)CN([C@H](C)CO)C(=O)c2cc(NS(C)(=O)=O)ccc2O1	-0.8	13.1	i	5.7
C[C@H](CO)N1C[C@H](C)[C@@H](CN(C)Cc2cccnc2)OCc2ccccc2-c2ccccc2C1=O	/	/	i	-3.7
C[C@H]1CN([C@@H](C)CO)C(=O)Cc2cc(NC(=O)C3CCCCC3)ccc2O[C@@H]1CN(C)Cc1ccc(Oc2ccccc2)cc1	-0.9	52.4	/	/
O=C(c1ccco1)n1nc(-c2ccc(Cl)cc2)nc1NCc1ccco1	3.7	26.0	i	44.0
O=C(/C=C/c1ccc(O)c(O)c1)OCCc1ccccc1	1.2	141.5*	i	42.0
Cc1cc(C)c(S(=O)(=O)NCC(=O)Nc2ccc(C(C)C)cc2)c(C)c1	-1.1	94.5*	i	-21.2
Cc1cc(C)c(C#N)c(SCC(=O)c2cc3ccccc3oc2=O)n1	2.9	8.3	i	?
CCCn1c2ccccc2c2nnc(SCCN3CCCCC3)nc21	-3.7	28.1	+	3.0
C[C@H](CO)N1C[C@H](C)[C@@H](CN(C)Cc2ccncc2)Oc2ccc(NC(=O)CCCN(C)C)cc2C1=O	1.1	6.4	i	17.2
COCCOC(=O)N1C(=O)[C@@]2(c3cc(C#CCC(C(=O)OC)C(=O)OC)ccc31)[C@H](c1ccc(OCCO)cc1)N1[C@H](c3ccccc3)[C@H](c3ccccc3)OC(=O)[C@H]1[C@@H]2C(=O)N1CCN(c2ncccn2)CC1	5.3	/	i	/
CN(CC(=O)Nc1ccc(Oc2ccccc2)cc1)S(=O)(=O)c1ccc2ccccc2c1	0.0	-1.4	i	-0.6
C[C@H]1CN([C@@H](C)CO)C(=O)c2cccc(NC(=O)Nc3ccc(F)cc3)c2O[C@@H]1CN(C)Cc1ccc(C(=O)Nc2ccccc2N)cc1	/	139.6*	/	/
Cc1ccccc1-c1cnc2c(c1)C(=O)N([C@@H](C)CO)C[C@H](C)[C@H](CN(C)Cc1ccncc1)O2	/	/	i	/
Cc1noc(C)c1S(=O)(=O)N(C)C[C@@H]1OCCCC[C@@H](C)Oc2ccc(NS(C)(=O)=O)cc2C(=O)N([C@@H](C)CO)C[C@H]1C	/	/	i	9.1
O=C1O[C@@H](c2ccccc2)[C@@H](c2ccccc2)N2[C@@H](c3ccc(OCCO)cc3)[C@]3(C(=O)Nc4ccccc43)[C@@H](C(=O)N3CCCCCCC3)[C@H]12	15.1	/	+	/
COc1ccccc1CCNC(=O)c1cc(-c2ccccn2)nc2ccc(Br)cc12	2.8	24.6	i	-19.0
C[C@H](CO)N1C[C@H](C)[C@@H](CN(C)C(=O)c2ccncc2)Oc2cc(C3=CCCC3)ccc2S1(=O)=O	/	/	+	9.9
CC(C)NC(=O)N(C)C[C@@H]1Oc2c(NC(=O)c3nc4ccccc4s3)cccc2C(=O)N([C@H](C)CO)C[C@@H]1C	/	-3.2	/	/
O=C(C[C@@H]1CC[C@@H](NC(=O)NC2CCCCC2)[C@@H](CO)O1)NCc1ccccc1	/	/	i	/
COC(=O)c1c(NC(=S)Nc2ccn(C)n2)sc(C)c1-c1ccccc1	-1.7	2.6	i	19.5
